Measured values: PubChem BioAssay (NCI)
This is part of a sample that, as a whole, favours compounds with a hit. Of some 83,000 tested, about 20% had one in any assay.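 For each line, cells grew in 96-well plates with the test compound present at a single concentration for 48 hours.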 A number with no mark means an inactive call. The source made the active and inactive calls.

test system: NCI/ADR-RES ovarian; test: NCI-60 one-dose screen, 48 h (100 = growth as untreated, 0 = no growth, -100 = all killed); details: 10 µM unless noted
Procedure: Growth inhibition of the NCI/ADR-RES human […] tumor cell line is measured as a screen for anti-cancer activity. Cells are grown in 96 well plates and exposed to the test compound for 48 hours. Compounds are tested at a single concentration, which is 10^-5 M for most compounds. The reported endpoint is percent growth (GI% or GIPRCNT), where numbers from 0 - 100% represent growth inhibition, and numbers from -100% - 0 represent cell death. For example, a value of 40 represents 60% growth inhibition. A value of 0 means no net growth occurred over the course of the experiment. A value of -40 indicates 40% of cells at the beginning of the experiment died by the end of the experiment. A value of -100 means all cells are dead at the end of the experiment.
NCI-60 Human Tumor Cell Lines Screen was performed using the standard one-dose NCI protocol, which is described in more detail at https://dtp.cancer.gov/discovery_development/nci-60/default.htm.
Compounds with GIPRCNT values below 10 were considered active. Activity score was based on GIPRCNT using the following formula: […]
Score is 0 for GIPRCNT values of 100 or above, 50 for GIPRCNT values of 0, and 100 for GIPRCNT values of -100.

SMILES	growth
CCCN1CCN(c2ccc3nc(-c4ccc5nc(-c6ccc(OCC)cc6)[nH]c5c4)[nH]c3c2)CC1	41.7%
CSc1nc(NCc2ccccc2)c(C#N)c(-c2cccc([N+](=O)[O-])c2)n1	95.2%
c1ccc(-c2c(-c3ccccc3)[n+](Cc3ccc4ccccc4c3)c(-c3ccc(-c4nc5ccccc5s4)cc3)n2Cc2ccc3ccccc3c2)cc1	-52.1% (active)
C=C1c2nc3ccccc3n2C=C(c2ccc(Cl)cc2)N1Cc1ccc(OC)cc1	62.7%
C=C(C)[C@@H]1CC[C@]2(C(=O)OC)CC[C@]3(C)[C@H](CC[C@@H]4[C@@]5(C)C/C(=C/c6ccc(OC)cc6)C(=O)C(C)(C)[C@@H]5CC[C@]43C)[C@@H]12	93.2%
COc1ccc(-c2nc(SCC(=O)Nc3ccc(C(=O)/C=C/c4ccc(Cl)cc4)cc3)[nH]c(=O)c2C#N)cc1	102%
COc1ccc(-n2nc(C)c3c(Nc4ccc(NC(=O)Nc5c(Cl)cccc5Cl)cc4)ncnc32)cc1	55.9%
COc1cc(-c2nn(-c3ccc(C)cc3)cc2C(=O)O)ccc1O	94.5%
O=[N+]([O-])c1ccc2c(c1)Cc1cc(F)ccc1-2	106%
CCCCN(CCCC)CCCn1c(-c2ccccc2)ccc1-c1ccccc1	65.1%
COc1ccc(C2CC(c3ccc(Cl)cc3)=NN2/C=C2\SC(=S)N(NC(=O)Cc3ccccc3Nc3c(Cl)cccc3Cl)C2=O)cc1 (stereo not given)	82%
C=C1C(=O)O[C@H]2[C@H]1CC/C(COC(=O)NCc1ccc(OC)c(OC)c1)=C\CC[C@@]1(C)O[C@@H]21	93.9%
CCOc1ccc(-n2nc(C(=O)Nc3ccccc3)nc2-c2cc(OC)c(OC)c(OC)c2)cc1	45.7%
COc1cc2nc(N3CCCC3)nc(NCCc3ccccc3)c2cc1OC	61.8%
O=C1OC(c2ccccc2)C(O)=C1c1ccccc1 (stereo not given)	116%
COc1ccc2cc(-c3nn(-c4ccc(C(=O)O)cc4)cc3CO)ccc2c1	99.8%
COc1cc(/C=C/C(=O)c2cccnc2Nc2ccc(F)cc2)cc(OC)c1OC	8.54% (active)
Cc1cc(C)nc(SC2=C(Nc3ccc(C)c(Cl)c3)C(=O)N(Cc3ccccc3)C2=O)n1	62.8% [30 µM]
CN(CCCCCl)P(=O)(OCc1ccc([N+](=O)[O-])o1)C(F)(F)c1ccc(CC(=O)NC[C@@H](O)/C=C\[C@@H](O)[C@H](CO)Cc2ccccc2)cc1 (stereo not given in full)	101%
COc1ccc(C2C(C#N)=C(N)Oc3n[nH]c(-c4cccs4)c32)cc1I (stereo not given)	96.2%

SMILES	growth
COc1cc2c(cc1O)CC[C@@H]1[C@@H]2CC[C@]2(C)[C@@H](OCCCN(C)C)CC[C@@H]12	-23.4% (active)
NC1=C(Cl)C(=O)c2ccc(S(N)(=O)=O)cc2C1=O	-30.7% (active)
Cc1cc2c3ccccc3ccc2[n+]2ccccc12	46.7%
O=C1Nc2ccc(Br)cc2C12Oc1ccccc1C1CC(c3ccc(F)cc3)=NN12 (stereo not given)	97.3%
CCCCn1cnc2c(Sc3c([N+](=O)[O-])ncn3C)nc(N)nc21	109%
C(=C\c1nccc2c1[nH]c1ccccc12)/c1ccccc1	15.5%
CN1CCN(c2ccc3nc(-c4ccc(OCCCCN5CCN(CCCCN6C(=O)c7cccc8cccc(c78)C6=O)CC5)cc4)[nH]c3c2)CC1	69.6%
CC(=O)O[C@H]1CC[C@]2(C)[C@H]3CC=C4[C@@H]5CC(C)(C)CC[C@]5(C(=O)NCCNCCNCCN)CC[C@@]4(C)[C@]3(C)CC[C@H]2C1(C)C	74.6%
OCCN1CCN(c2nc(Nc3ccc(-c4nc5ccccc5[nH]4)cc3)c3cn[nH]c3n2)CC1	-77.3% (active)
CC1C(/C=N/Nc2ccccc2)C(C#N)(C#N)C1(C#N)C#N (stereo not given)	65.1%
N#Cc1c(-c2ccc(Cl)cc2)nc(N=Nc2c(O)[nH]c3ccc(Cl)cc23)nc1N1CCOCC1	88.3%
N#Cc1c(-c2ccc(Cl)cc2)nc(NN=Cc2ccco2)nc1N1CCOCC1	75.8%
COc1cccc(-c2nc(SCC(=O)Nc3ccc(C(=O)/C=C/c4ccc(OC)c(OC)c4)cc3)[nH]c(=O)c2C#N)c1	93.6%
COc1cccc(C2=NN3C(C2)c2cc(Br)cc(OC)c2OC32CCN(Cc3ccccc3)CC2)c1 (stereo not given)	105%
COC(=O)[C@@H]1CCCN1C(=O)[C@@H]1CCCN1C(=O)[C@H](Cc1ccccc1)NC(=S)Nc1cc(C(F)(F)F)cc(C(F)(F)F)c1	67.4%
Cn1cc(-c2nonc2-c2c[nH]c3ccc(F)cc23)c2cccnc21	73.1%
CC(=O)O[C@H]1[C@@H]2OC(=O)C(CSc3ccccc3)[C@@H]2C[C@H]2O[C@]2(C)CC/C=C(\C)CCC[C@@H]1C (stereo not given in full)	29.6%
O=C(N/N=C/c1ccccc1O)c1ccccc1Nc1ccnc(C(F)(F)F)c1	7.23% (active)
CCCCn1c(-c2ccc(C(=O)O/N=C(\N)c3ccc4ccccc4c3)cc2)nc(-c2ccccc2)c1-c1ccccc1	30.9%
COc1ccc(-c2nc3ccc(-c4nc5ccc(N6CCN(C)CC6)cc5[nH]4)cc3[nH]2)cc1OC	103%
